These results are taken from PubChem BioAssay (NCI).

A short description of this assay: NCI Yeast Anticancer Drug Screen. Data for the sgs1 mgt1 strain (AID 161).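 Also: 0% = growth of cultures given vehicle only.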 Conditions: S. cerevisiae sgs1 mgt1 strain, stronger effect = higher value. How it is done: Growth inhibition of yeast strains with defined genetic alterations is measured as a screen for potential anti-cancer activity. Selected strains with alterations in DNA damage repair or cell cycle control were exposed to compounds and growth inhibition was measured relative to vehicle treated controls. The strain used in this assay is sgs1 mgt1

Where [1] appears, read: at 5.0 µM (retest, dose inferred, filed as 0.5).
Setting [2] is: at 50.0 µM (retest, dose inferred, filed as 5.0).

Compounds without any hit were thinned out: in the full panel of roughly 79,000, 15% have a hit. A number with no mark means an inactive call. Calls of active or inactive are those of the source. Rule as the data show it: active = growth inhibition above about 70%; inactive = the rest.

Take `Cn1c(-c2ccc(/C=N/NC(=S)N/N=C/c3ccc(-c4c[n+]5ccsc5n4C)cc3)cc2)c[n+]2ccsc12`: the growth inhibition under setting [1] is 73% (active), the growth inhibition under setting [2] was 98% (active) and the growth inhibition (at 50.0 µM) was 91.4% (active).

Take `O=C1c2ccccc2CCC1C(O)(C(F)(F)F)C(F)(F)F` (configuration not stated): the growth inhibition runs as follows: under setting [1], 22%; under setting [2], 7%; (at 50.0 µM) -35.8%.

As for `O=S(O)CCCCCSSc1ccc(Cl)cc1`, the growth inhibition was 5% under setting [1], 97% (active) under setting [2] and 98.8% (active) (at 50.0 µM).

For the molecule `Cc1ccc(N2C(c3ccccc3)=CC(=C3C=CC(=O)C=C3)C=C2c2ccccc2)cc1`, the growth inhibition is, setting by setting: under setting [1], 7%; under setting [2], 83% (active); (at 50.0 µM) 93.7% (active).

Consider `O=C1/C(=C\c2ccc([N+](=O)[O-])o2)Oc2cc(O)ccc21`, for which the growth inhibition under setting [1] was 96% (active), the growth inhibition under setting [2] is 96% (active) and the growth inhibition (at 50.0 µM) is 95.7% (active).

Take `CN=C(N)N/N=C(\C)c1ccc2c(ccc3ccccc32)c1`: the growth inhibition by setting is: under setting [1], 13%; under setting [2], 99% (active); (at 50.0 µM) 90.8% (active).

Regarding `O=C(O)c1cc2ccc(Cl)cc2c2c1C(=O)c1cc(Cl)ccc1-2`, the growth inhibition runs as follows: under setting [1], -2%; under setting [2], 35%; (at 50.0 µM) 82.5% (active).

`C1=C(c2ccccc2)SC=C(c2ccccc2)S1`: the growth inhibition reads like this: under setting [1], -2%; under setting [2], 40%; (at 50.0 µM) -0.9%.

As to `CC1OC(C)C(O)C2=C1C(=O)c1ccccc1C2=O` (configuration not stated), the growth inhibition runs as follows: under setting [1], 14%; under setting [2], 94% (active); (at 50.0 µM) 91.8% (active).

As to `O=C(O)C(Cc1cc(I)c(O)c(I)c1)C1CCCCC1` (configuration not stated), the growth inhibition was 3% under setting [1], 97% (active) under setting [2] and 99.3% (active) (at 50.0 µM).

As to `CC1CCC(SC2CC(=O)CCC2=O)CC1` (configuration not stated), the growth inhibition is, setting by setting: under setting [1], 21%; under setting [2], 99% (active); (at 50.0 µM) 92% (active).

Take `C[CH2][Sn]([CH2]C)([O]C(=O)c1cc(OC)c(OC)c(OC)c1)[O][Sn]([CH2]C)([CH2]C)[O]C(=O)c1cc(OC)c(OC)c(OC)c1`: the growth inhibition was 31% under setting [1], 85% (active) under setting [2] and 23.6% (at 50.0 µM).

Consider `CC(C)c1cc2c(cc1O)C(O)C1(O)CCCC(C)(C)[C@H]1CC2` (some centres not stated), for which the growth inhibition is -1% under setting [1], 99% (active) under setting [2] and 93% (active) (at 50.0 µM).

On to `O=C1CC(c2ccccc2)NN1` (configuration not stated), for which the growth inhibition is -51% under setting [1], 89% (active) under setting [2] and 69.8% (at 50.0 µM).
